Rab7 wt GTP bind = modulators of GTP binding to dog Rab7 wildtype GTPase; 0.055% of 190,000 active; GST-Rab7 beads, fluorescent GTP binding, flow cytometry; actives lie on both sides; untreated = 100%, excess cold GTP = 0%; GTP binding activity (percent of control), % at 10 µM;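 active = fluorescent GTP binding to Rab7 beads changed by at least 20 points from the 100% baseline, either direction, mostly lower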;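 also: median green fluorescence of bound Bodipy-FL-GTP per Rab7 bead population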
Rac1 act GTP bind = modulators of GTP binding to human Rac1 activated mutant. P63000. GST-Rac1 activated beads, fluorescent GTP binding, flow cytometry; actives lie on both sides; 100% means binding = to untreated wells. percent activity (GTP binding), % at 10 µM. 0.11% of 190,000 active;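 active = GTP binding at least 20 percentage points away from the 100% baseline, in either direction, so actives lie on both sides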
HRas wt GTP bind = modulators of GTP binding to human HRas wildtype; 0.14% of 190,000 active; GST-Ras wt beads, Bodipy-FL-GTP binding, flow cytometry; actives lie on both sides; AID 759; GTP binding activity, % at 10 µM; P01112;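 active = GTP binding activity at least 20% away from the 100% baseline, either lowered as inhibitor or raised as activator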;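 also: 0% = unlabeled GTP competition control and 100% = no-compound control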
Target sequence (P01112 whole entry, looked up): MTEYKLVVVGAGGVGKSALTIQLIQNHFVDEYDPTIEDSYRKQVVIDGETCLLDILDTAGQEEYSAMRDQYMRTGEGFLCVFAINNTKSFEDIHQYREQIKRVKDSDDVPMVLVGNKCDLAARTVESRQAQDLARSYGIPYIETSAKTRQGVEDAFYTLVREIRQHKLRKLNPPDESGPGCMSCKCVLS
Rab2A wt mod = changes GTP binding to wildtype dog Rab2A, up or down; P61105; GST-Rab2 wt beads, Bodipy-GTP binding, flow cytometry; GTP binding activity, % at 10 µM; 0.19% of 190,000 active;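 active = GTP binding activity at least 20 points away from 100%, either lowered or raised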;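 also: 0% = beads with excess unlabeled GTP and 100% = no-compound control corrected for plate trend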
Rac1 wt GTP bind = alters GTP binding to wildtype human Rac1. P63000. GST-Rac1 beads, fluorescent GTP binding, flow cytometry; actives lie on both sides; 0 = cold GTP competed, 100 = untreated. GTP binding activity (% of control), % at 10 µM. 0.27% of 190,000 active. AID 757;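 active = GTP binding activity at least 20 points away from the 100% control level, either lower or higher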
Cdc42 wt GTP = changes GTP binding to wildtype human Cdc42. 0.2% of 190,000 active. P60953. GST-Cdc42 beads, Bodipy-GTP binding, flow cytometry; actives lie on both sides. percent activity (GTP binding), % at 10 µM;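 active = percent activity GTP binding at least 20 points away from the 100% baseline, either down as inhibitor or up as activator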;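 also: median bead fluorescence of bound Bodipy-FL-GTP at 100 nM; 0% = excess unlabeled GTP control and 100% = no compound control; below 100% means less GTP binding so inhibitor and above means activator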
Target sequence (P60953 whole entry, looked up): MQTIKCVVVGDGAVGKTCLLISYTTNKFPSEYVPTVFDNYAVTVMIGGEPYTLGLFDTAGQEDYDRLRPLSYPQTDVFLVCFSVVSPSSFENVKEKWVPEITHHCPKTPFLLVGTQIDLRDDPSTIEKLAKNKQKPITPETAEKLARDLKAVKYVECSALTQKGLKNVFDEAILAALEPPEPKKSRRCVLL
Numbers without * were called inactive; [ ] = remark or other dose. A selection: hits, their analogues and other compounds. The true share with any hit is near 0.38%.

Screening O=C(Cn1nc2ccccc2n1)N/N=C/c1cc([N+](=O)[O-])ccc1O returned Rab7 wt GTP bind 82, Rac1 act GTP bind 79*, HRas wt GTP bind 73*, Rab2A wt mod 70*, Rac1 wt GTP bind 61* and Cdc42 wt GTP 70*.
CC(Oc1ccccc1)C(=O)NC1=NCCS1 (stereo unspecified) was read as Rab7 wt GTP bind 104, Rac1 act GTP bind 95, HRas wt GTP bind 97, Rab2A wt mod 99, Rac1 wt GTP bind 100 and Cdc42 wt GTP 95.
For CC(C)NC(=S)N=Nc1c(O)[nH]c2ccc([N+](=O)[O-])cc12 the results were Rab7 wt GTP bind 95, Rac1 act GTP bind 81, HRas wt GTP bind 72*, Rab2A wt mod 68*, Rac1 wt GTP bind 62* and Cdc42 wt GTP 68*.
CN1/C(=C\C=C(/C#N)C(=O)Nc2ccc(Cl)cc2)C(C)(C)c2ccccc21 was read as Rab7 wt GTP bind 118, Rac1 act GTP bind 116, HRas wt GTP bind 105, Rab2A wt mod 133*[activator], Rac1 wt GTP bind 116 and Cdc42 wt GTP 106.
For Cn1c(=O)[nH]c(=O)c2c1nc(N1CCCCCC1)n2CCOc1ccccc1 the results were Rab7 wt GTP bind 103, Rac1 act GTP bind 95, HRas wt GTP bind 97, Rab2A wt mod 99, Rac1 wt GTP bind 97 and Cdc42 wt GTP 92.
Screening Cc1cc(NC(=O)CSc2nc3ccccc3c(=O)n2C2CCCC2)no1 returned Rab7 wt GTP bind 103, Rac1 act GTP bind 101, HRas wt GTP bind 100, Rab2A wt mod 102, Rac1 wt GTP bind 104 and Cdc42 wt GTP 102.
`CCOC(=O)c1c(NC(=O)/C=C/c2ccc3c(c2)OCO3)sc(C)c1C` gave Rab7 wt GTP bind 100, Rac1 act GTP bind 101, HRas wt GTP bind 104, Rab2A wt mod 103, Rac1 wt GTP bind 102 and Cdc42 wt GTP 103.
`O=C(O)c1ccccc1COc1ccccc1Cl` gave Rab7 wt GTP bind 109, Rac1 act GTP bind 110, HRas wt GTP bind 108, Rab2A wt mod 108, Rac1 wt GTP bind 119 and Cdc42 wt GTP 109.
O=S1(=O)N=C(N(CCO)/N=C/c2ccccc2)c2ccccc21 was read as Rab7 wt GTP bind 91, Rac1 act GTP bind 83, HRas wt GTP bind 72*, Rab2A wt mod 70*, Rac1 wt GTP bind 70* and Cdc42 wt GTP 71*.
Cc1cc(=O)[nH]c2c(N=Nc3ccc(O)cc3)c(N)nn12 was read as Rab7 wt GTP bind 84, Rac1 act GTP bind 79*, HRas wt GTP bind 63*, Rab2A wt mod 64*, Rac1 wt GTP bind 56* and Cdc42 wt GTP 60*.
COc1cccc(N2CCN(C(=O)CCCCCNc3nc(=S)[nH]c4ccccc34)CC2)c1 was read as Rab7 wt GTP bind 98, Rac1 act GTP bind 89, HRas wt GTP bind 83, Rab2A wt mod 83, Rac1 wt GTP bind 74* and Cdc42 wt GTP 79*.
`Nc1c(S(=O)(=O)c2ccccc2)c2nc3ccccc3nc2n1C1CC1` gave Rab7 wt GTP bind 91, Rac1 act GTP bind 90, HRas wt GTP bind 85, Rab2A wt mod 86, Rac1 wt GTP bind 78* and Cdc42 wt GTP 82.
`O=C1NC(=Nc2ccc(O)cc2)S/C1=C/c1ccco1` gave Rab7 wt GTP bind 94, Rac1 act GTP bind 93, HRas wt GTP bind 93, Rab2A wt mod 93, Rac1 wt GTP bind 95 and Cdc42 wt GTP 95.
Screening Cc1ccc(N2C(=O)c3ccccc3C2Nc2cccnc2)nc1 (stereo unspecified) returned Rab7 wt GTP bind 99, Rac1 act GTP bind 103, HRas wt GTP bind 101, Rab2A wt mod 104, Rac1 wt GTP bind 121*[activator] and Cdc42 wt GTP 110.
Cc1ccc(CSc2nnc(-c3ccccc3N)c(=O)[nH]2)cc1 was read as Rab7 wt GTP bind 97, Rac1 act GTP bind 100, HRas wt GTP bind 98, Rab2A wt mod 98, Rac1 wt GTP bind 120*[activator] and Cdc42 wt GTP 102.
O=C(CCCCCNc1nc(=S)[nH]c2ccccc12)N1CCN(c2ccccn2)CC1 was read as Rab7 wt GTP bind 94, Rac1 act GTP bind 98, HRas wt GTP bind 91, Rab2A wt mod 91, Rac1 wt GTP bind 91 and Cdc42 wt GTP 91.
Screening O=c1[nH]c2ccccc2c2nc3ccccn3c12 returned Rab7 wt GTP bind 94, Rac1 act GTP bind 95, HRas wt GTP bind 93, Rab2A wt mod 92, Rac1 wt GTP bind 99 and Cdc42 wt GTP 95.
`CCSc1nc2nc(C)cc(C)n2n1` gave Rab7 wt GTP bind 98, Rac1 act GTP bind 98, HRas wt GTP bind 99, Rab2A wt mod 99, Rac1 wt GTP bind 100 and Cdc42 wt GTP 97.
`CCn1cc(C(=O)O)c(=O)c2cc(F)c(N/N=C/c3ccccc3)cc21` gave Rab7 wt GTP bind 89, Rac1 act GTP bind 88, HRas wt GTP bind 84, Rab2A wt mod 83, Rac1 wt GTP bind 76* and Cdc42 wt GTP 89.
`CCOC(=O)Cn1nnnc1C(C(C)C)N(Cc1cccs1)Cc1cc2cc(C)ccc2[nH]c1=O` (stereo unspecified) gave Rab7 wt GTP bind 95, Rac1 act GTP bind 94, HRas wt GTP bind 95, Rab2A wt mod 93, Rac1 wt GTP bind 97 and Cdc42 wt GTP 75*.
For CCC(/C=C1\Sc2ccc(OC)cc2N1CC)=C\c1sc2ccc(OC)cc2[n+]1CCCS(=O)(=O)[O-] the results were Rab7 wt GTP bind 95, Rac1 act GTP bind 93, HRas wt GTP bind 94, Rab2A wt mod 92, Rac1 wt GTP bind 96 and Cdc42 wt GTP 94.
C/C(=N/NC(=O)c1cnccn1)c1cccs1 was read as Rab7 wt GTP bind 102, Rac1 act GTP bind 101, HRas wt GTP bind 101, Rab2A wt mod 101, Rac1 wt GTP bind 106 and Cdc42 wt GTP 103.
CCOC(=O)c1cc(C(=O)OCC)c(=O)[nH]c1N1CCCC1 was read as Rab7 wt GTP bind 24*, Rac1 act GTP bind 50*, HRas wt GTP bind 57*, Rab2A wt mod 54*, Rac1 wt GTP bind 51* and Cdc42 wt GTP 56*.
O=C(CCl)Nc1cccn2ncnc12 was read as Rab7 wt GTP bind 105, Rac1 act GTP bind 102, HRas wt GTP bind 110, Rab2A wt mod 113, Rac1 wt GTP bind 120*[activator] and Cdc42 wt GTP 114.
`COC(=O)C1=C(C)N(CCc2c[nH]c3ccc(OC)cc23)C(=O)C1` gave Rab7 wt GTP bind 99, Rac1 act GTP bind 94, HRas wt GTP bind 97, Rab2A wt mod 97, Rac1 wt GTP bind 99 and Cdc42 wt GTP 94.
`COc1ccc(-c2c(C)[nH]n3c(=O)c(Cc4ccccc4)c(C)nc23)cc1` gave Rab7 wt GTP bind 93, Rac1 act GTP bind 93, HRas wt GTP bind 81, Rab2A wt mod 77*, Rac1 wt GTP bind 87 and Cdc42 wt GTP 95.
`O=C(c1nnsc1S(=O)(=O)c1ccc(Cl)cc1)N1CCOCC1` gave Rab7 wt GTP bind 107, Rac1 act GTP bind 120*[activator], HRas wt GTP bind 102, Rab2A wt mod 106, Rac1 wt GTP bind 106 and Cdc42 wt GTP 105.

Screening data (PubChem)
